One may read the inhibition as the relative decrease from the control value, in per cent.

Hit rate of the full screen: of about 220,000 compounds, about 2,000 (0.91%) were called active. Inconclusive results (about 2%) are left out. Rule as the data show it: inconclusive = inhibition above about 80% without an active follow-up result; inactive = below that; test concentration not stated here. These entries were drawn from the full list. Measured potencies and affinities stand elsewhere.

The assay in a line: M. tuberculosis H37Rv growth inhibitors, H37Rv strain (AID 1626).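 Also: bacteria incubated seven days before Alamar blue readout; 0% = bacteria only wells and 100% = bacteria with antibiotic wells.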 To be noted: active compounds read high, concentration not given here.
For the compound `CCCCCn1c(SCc2cccc(C)c2)nc2c1c(=O)[nH]c(=O)n2C`, the inhibition was 14.6% (inactive).
Take `CC/C(=N\NC(=O)c1cccnc1)c1ccc2c(c1)OCCO2`: the inhibition is 3.21% (inactive).
The same measure for `CC1(C)CC(NC(=O)CCc2nnc(CCCCc3ccccc3)o2)CCO1` (stereo not given): -4.26% (inactive); for `Cc1ccc(NC(=S)N(CCN2CCOCC2)Cc2cc3cc4c(cc3[nH]c2=O)OCCO4)cc1`: 2.46% (inactive).
On to `NC(=S)Nc1cnc2ccccc2c1`, for which the inhibition is 0.46% (inactive).
On to `COc1cccc(CNc2cccc3cccnc23)c1O`, for which the inhibition is 6.53% (inactive).
On to `COc1cccc(CNc2ncc(Br)cc2Br)c1O`, for which the inhibition was -8.94% (inactive).
With `CCN(CC)C(=O)Nc1cnc2ccccc2c1`, the inhibition is 63.2% (inactive).
Turning to `Oc1ccc2ccccc2c1CNn1cnnc1`, the inhibition is 1.43% (inactive).
On to `Cn1c(NCc2c(O)ccc3ccccc23)nc2ccccc21`, for which the inhibition is 6.55% (inactive).
The same measure for `Cc1nc(SCC(=O)Nc2cccc(Cl)c2)n[nH]1`: -3.06% (inactive).
As to `O=C1CCC/C(=N\NC(=O)c2ccc(COc3ccccc3-c3ccccc3)cc2)C1`, the inhibition is 4.62% (inactive).
In the case of `Cc1cccc(N2CC(C(=O)OCC(=O)c3ccc(OC(=O)c4cccs4)cc3)CC2=O)c1C` (stereo not given), the inhibition is 1.47% (inactive).
`CN(CCOC(=O)c1ccc2c(c1)OCO2)C(C)(C)C`: the inhibition is -1.44% (inactive).
As for `CC1=CC2=NC(=O)/C(=C\c3cccn3CCOc3cc(C)ccc3C)C(=N)N2O1`, the figure is 12.3% (inactive); as for `O=C(CCc1ccccc1)N1N=C(c2ccncc2)CC1(O)C(F)(F)F` (stereo not given), -7.97% (inactive); as for `O=C(NCCN1CCCCC1)Nc1ccc(F)c(Cl)c1`, -6.79% (inactive).
Take `Cc1ccc(N=Nc2c(C)[nH]n(C(N)=S)c2=O)cc1`: the inhibition is -3.59% (inactive).
Turning to `Cc1[nH]n(C)c(=O)c1N=Nc1ccc(S(C)(=O)=O)cc1`, the inhibition was -6.82% (inactive).
Consider `COc1ccc(-c2nnc(SCC(=O)NC(C)C)n2CC2CCCO2)cc1OC` (stereo not given), for which the inhibition was -10.3% (inactive).
Regarding `COc1ccc(C2/C=C\CN(C(=O)Oc3ccc(C(F)(F)F)cc3)CC(=O)N2Cc2ccc(F)cc2)cc1` (stereo not given), the inhibition was 2.36% (inactive).
On to `COc1ccc(C2/C=C\CN(C(=O)Nc3ccccc3)CC(=O)N2Cc2ccc(F)cc2)cc1` (stereo not given), for which the inhibition was -8.73% (inactive).
As to `COc1ccc(NC(=O)C(=O)NCCCn2ccnc2)cc1`, the inhibition was -13.8% (inactive).
The same measure for `O=C(Nc1csc([N+](=O)[O-])c1)Nc1c(Cl)cccc1Cl`: 0.45% (inactive); for `O=C(Nc1csc([N+](=O)[O-])c1)Nc1ccccc1Cl`: 76.8% (inactive); for `O=C(CN(CCc1ccccc1)S(=O)(=O)c1ccc(Br)cc1)N/N=C/c1ccccc1C(=O)O`: 1.98% (inactive).
The same measure for `COc1ccc(-n2nc(C(N)=O)c(O)cc2=O)cc1`: -4.24% (inactive).
The same measure for `COc1ccccc1CNC(=O)CN1C(=O)CSc2ccc(S(=O)(=O)N3CCCC3)cc21`: -3.73% (inactive); for `CCOC(=O)c1ccc(N2C(=O)c3n[nH]c(C)c3C2c2ccccc2)cc1` (stereo not given): -3.14% (inactive).
`CCOC(=O)c1ccc(N2C(=O)c3n[nH]c(C)c3C2c2ccco2)cc1` (stereo not given): the inhibition was 0.01% (inactive).
Take `Cc1[nH]c2ccc(F)cc2c1CCN(Cc1cccnc1)C(=S)Nc1ccccc1`: the inhibition was -0.56% (inactive).
Turning to `CCCCCCCN1C2=NCCN2c2ccccc21`, the inhibition was -5.76% (inactive).
In the case of `CCCCC1=CC2=CC(=O)C(C)(OC(=O)CC)C(=O)C2=CN1CCN1CCOCC1` (stereo not given), the inhibition was 2.28% (inactive).
Consider `Cc1ccc(C2C(C#N)=C(N)OC3=C2C(=O)CC(C)(C)C3)s1` (stereo not given), for which the inhibition was 2.18% (inactive).
Regarding `CC1(C)CC(=O)C2=C(C1)OC(N)=C([N+](=O)[O-])C2c1cccs1` (stereo not given), the inhibition is 3.66% (inactive).
On to `O=C1/C(=C/c2ccccc2Cl)N2CCC1CC2`, for which the inhibition is 7.2% (inactive).
For the compound `Cc1ccc2c(c1)C(c1ccncc1)=NNC(c1ccc(F)cc1)=N2`, the inhibition was 5.08% (inactive).
Take `COc1ccc(-c2ccc(OC)c([C@H]3[C@@H]4C=CCC[C@@]4(C)C(=O)N3Cc3ccccc3)c2)cc1OC`: the inhibition is 10.5% (inactive).
Consider `COc1ccc(-c2ccc([C@H]3[C@@H]4C=CCC[C@@]4(C)C(=O)N3Cc3ccccc3)c(F)c2)cc1`, for which the inhibition was 21.9% (inactive).
In the case of `O=C(CCn1c(=O)oc2ccccc21)N(Cc1ccccc1)c1ccccc1`, the inhibition is -1.76% (inactive).
For `Cc1nc2c(cnn2-c2ccccc2)c(=O)n1/N=C/c1ccccc1`, the inhibition was 3.66% (inactive).
For the compound `COc1ccc(C(=O)Cc2nnc(C)s2)c(OC)c1`, the inhibition was -1.08% (inactive).
As for `Cc1[nH]c2ccccc2c1-c1csc(NC(=O)CN2CCOCC2)n1`, the inhibition was 1.74% (inactive).
Consider `O=C(COC(=O)c1c2c(nc3ccccc13)CCCC2)Nc1ccc2c(c1)OCO2`, for which the inhibition was 4.85% (inactive).
For `O=C(COC(=O)c1cc(-c2ccccc2)nc2ccccc12)Nc1ccc2c(c1)OCO2`, the inhibition is -6.74% (inactive).
As to `COc1ccc(S(=O)(=O)N2CCCCCC2)cc1C(=O)OC(C)C(N)=O` (stereo not given), the inhibition is -6.24% (inactive).
The same measure for `CCN(CCCNC(=O)C1CCCN(S(=O)(=O)c2cnc[nH]2)C1)c1ccccc1` (stereo not given): -7.75% (inactive); for `COc1ccc(C)cc1NC(=O)C(OC(=O)C1CC1)c1ccccc1` (stereo not given): 0.31% (inactive).
As for `COc1ccc(C(=O)OCC(=O)Nc2ccc(Cl)cn2)cc1`, the inhibition was -2.66% (inactive).
As for `O=C(COC(=O)c1ccccc1)Nc1ccc(Cl)cn1`, the inhibition is -1.7% (inactive).
As for `O=C(CCN1C(=O)S/C(=C\c2cccs2)C1=O)NC1=NCCS1`, the inhibition is -3.39% (inactive).
For the compound `Nc1nc(CN2CCN(Cc3ccccc3)CC2)nc(Nc2ccccc2)n1`, the inhibition is -0.83% (inactive).
Consider `CCOc1ccc(NC(=O)CCN2CCN(c3ccccc3OC)CC2)cc1`, for which the inhibition was 7.58% (inactive).
The same measure for `CCOC(=O)N1CCN(Cc2nc(N)nc(Nc3ccc(OCC)cc3)n2)CC1`: -0.7% (inactive); for `COc1cc(NC(=O)CCN2CCN(c3ccccc3F)CC2)cc(OC)c1`: -9.84% (inactive); for `Nc1nc(CN2CCN(c3ccccc3F)CC2)nc(Nc2ccccc2)n1`: 55.9% (inactive).
As for `COc1ccc(Nc2nc(N)nc(CCl)n2)cc1`, the inhibition was 63.6% (inactive).
Turning to `COc1ccc(Nc2nc(N)nc(COc3ccc(OC)cc3)n2)cc1`, the inhibition is 3.88% (inactive).
As to `Nc1nc(CN2CCCCCC2)nc(Nc2ccccc2)n1`, the inhibition is 0.64% (inactive).
For `Cc1cc(Nc2ccc(C)c(Br)c2)n2nc(C)nc2n1`, the inhibition was -3.51% (inactive).

(Values after PubChem BioAssay AID1626 (SRMLSC, 2009).)
